# A selection: hits, their analogues and other compounds. The true share with any hit is near 1.5%.
# PABP1 MLLE inh = inhibitors of microRNA-mediated deadenylation, human PABP1 MLLE binding | GST-MLLE / FITC-PAM2 fluorescence polarization | inhibition, % at 20 µM | 360,000 compounds, 0.36% hits | AID 588489; in the data active means inhibition above about 35%, passing the limit was not always enough
# Target sequence (P11940 whole entry, looked up): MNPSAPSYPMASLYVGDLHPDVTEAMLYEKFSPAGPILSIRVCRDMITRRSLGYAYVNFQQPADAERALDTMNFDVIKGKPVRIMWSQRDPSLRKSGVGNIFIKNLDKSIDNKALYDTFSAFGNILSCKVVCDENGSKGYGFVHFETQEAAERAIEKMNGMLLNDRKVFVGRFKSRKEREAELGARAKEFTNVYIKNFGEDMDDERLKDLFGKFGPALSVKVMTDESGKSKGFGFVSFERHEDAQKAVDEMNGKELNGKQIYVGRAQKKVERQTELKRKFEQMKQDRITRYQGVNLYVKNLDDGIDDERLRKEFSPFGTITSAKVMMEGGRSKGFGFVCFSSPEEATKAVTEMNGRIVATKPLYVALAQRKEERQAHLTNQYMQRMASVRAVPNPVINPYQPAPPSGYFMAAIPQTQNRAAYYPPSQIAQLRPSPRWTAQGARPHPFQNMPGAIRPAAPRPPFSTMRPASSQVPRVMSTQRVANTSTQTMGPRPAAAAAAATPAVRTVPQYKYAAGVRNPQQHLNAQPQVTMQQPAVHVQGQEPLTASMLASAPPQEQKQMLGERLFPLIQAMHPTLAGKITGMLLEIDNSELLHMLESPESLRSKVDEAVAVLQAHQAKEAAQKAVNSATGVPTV
# eIF4H FP inh = inhibitors of RNA binding by human eIF4H; Q15056; eIF4H fluorescence polarization binding assay; inhibition, % at 35 µM; 290,000 compounds, 0.94% hits;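 further: calls also rest on retests at 20 µM and on dose response follow-up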
# eIF4E 4G PPI = inhibitors of eIF4E and eIF4G interaction in translation initiation; P63073+Q04637; TR-FRET eIF4E-eIF4GI(517-606) binding, 2 h; inhibition, % at 21.7 µM; 220,000 compounds, 0.37% hits; AID 782;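 active means inhibition above about 30%, limit read from the data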
# PABP FP inh = PABP-poly(A) binding inhibition; P11940; PABP-poly(A) RNA binding, fluorescence polarization; calls only at 35 µM; 290,000 compounds, 1% hits; AID 2014;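 further: calls also rest on retests at 20 µM and on dose response follow-up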
# A number is an active result; . = inactive; ? = inconclusive; / = not tested or not shown; + = active, no number; [ ] = remark or other dose. Unless noted, how the calls were made is not given here.
SMILES,PABP1 MLLE inh,eIF4H FP inh,eIF4E 4G PPI,PABP FP inh
CCCCNC(=O)CC1S/C(=N/N=C/c2ccc(OC)cc2)NC1=O (configuration not stated),.,10,.,.
O=C(Cc1cnn(-c2ccccc2)c1)c1ccc(O)c(O)c1O,.,85.5,.,+
CCc1ccc(C(=O)NNC(=O)OC)cc1,.,.,71.9,.
COc1ccc(C(=O)NC(=S)NC2CCSC2=O)cc1 (configuration not stated),38,.,.,.
Cc1ccc(C)c(NC(=O)CSc2ccc(-c3cccs3)nn2)c1,.,21.6,.,+
Cc1ccc(N2C(=O)CC(SCC(=O)Nc3ccc(S(N)(=O)=O)cc3)C2=O)cc1 (configuration not stated),42.4,.,.,.
O=C(C[C@@H]1C[C@H]2c3cc(NC(=O)NC4CCCCC4)ccc3O[C@H]2[C@H](CO)O1)NC1CCCCC1,.,/,/,/
O=C(CCCN1C(=O)/C(=C/c2ccccc2Cl)SC1=S)NCCCN1CCOCC1,41,.,/,.
O=C(Nc1ccc(CN2CCOCC2)cc1)c1ccc(-c2ccc(Cl)cc2Cl)o1,.,.,95,.
CCc1cc(=O)oc2c(CNCc3c(F)cccc3Cl)c(O)ccc12,.,.,/,.
N#Cc1ccsc1NC(=O)c1cccc(-n2cnnn2)c1,.,.,/,+
O=C(NCc1ccc(/C=c2\sc3n(c2=O)CCN=3)o1)C(=O)Nc1ccccc1,/,82,.,.
Nc1ccc(N2CCCCCC2)cc1,/,83,.,+
CC#CCN(Cc1ccco1)C(=O)C1CCC(=O)N(CCc2cccc(F)c2)C1 (configuration not stated),.,/,/,/
Cc1[nH]n(C2=NCCS2)c(=O)c1N=Nc1ccccc1,40,.,.,.
COc1cc(/C=C2\CC/C(=C\c3cc(OC)c(O)c(OC)c3)C2=O)cc(OC)c1O,.,.,40.0[fluorescence artefact?],.
Cc1ccc(OCC(=O)N2CCN(C(=O)c3ccco3)CC2)cc1,.,.,.,.
CC(=O)Nc1cccc(-c2ccnc3c2CC(C)(C(=O)Nc2ccc4c(c2)OCO4)O3)c1 (configuration not stated),.,/,/,/
CC(=O)Nc1ccc(S(=O)(=O)NCCc2ccc3c(c2)OCCO3)cc1,.,/,/,/
O=C(COC(=O)CCc1c[nH]c(=O)[nH]1)Nc1cccc(Cl)c1,39,.,.,.
COc1ccc(C(C)N2CC34C=CC(O3)C(C(=O)O)C4C2=O)cc1 (configuration not stated),.,.,.,.
NC1=NC(=O)/C(=C/c2cccc(-c3ccc(S(N)(=O)=O)cc3)c2)S1,.,90,/,+
Cc1nc2c(OCc3ccc(Cl)cc3)cccn2c1N(C)C(=O)CCC1CCCC1,.,/,/,/
CCC(c1nc2ccccc2[nH]1)N(Cc1cccnc1)C(=O)c1cc(-c2ccccc2)on1 (configuration not stated),.,/,/,/
O=C(Nc1nccs1)c1ccc(Br)o1,.,.,.,.
SMILES,PABP1 MLLE inh,eIF4H FP inh,eIF4E 4G PPI,PABP FP inh
CN1CCN(c2ccc(CNC[C@H]3O[C@@H](n4cnc5c(=O)[nH]c(N)nc54)[C@H](O)[C@@H]3O)c(F)c2)CC1,.,/,/,/
COc1ccc(S(=O)(=O)Nc2cc(Sc3ncn[nH]3)c(O)c3ccccc23)cc1,/,.,46.2[fluorescence artefact?],.
Cc1cc(C)n(-c2nnc3n2N=C(c2ccccc2)CS3)n1,.,.,41.7,.
CN(C)/C=C1/C=C(c2ccccc2)OC1=O,.,.,.,.
CSc1ccc(C2NC(=O)c3c(sc4c3CCN(C)C4)N2)cc1 (configuration not stated),.,109,.,+
O=S(=O)(O)c1cc(O)c2ccc(Nc3ccccc3)cc2c1,.,/,/,/
CC(C)=CCc1c(O)ccc2c1OC(c1ccc(O)c(O)c1)CC2=O (configuration not stated),.,.,.,.
O=C(Nc1ccc2c(c1)OCCO2)C(C1CC1)N1CCN(c2ccc(F)cc2)CC1 (configuration not stated),.,/,/,/
Cc1ccccc1C(=O)Nc1sc(C)c(C)c1C(=O)c1ccccc1,.,.,.,.
CC(=O)N(C1=C(N2CCOCC2)C(=O)c2ccccc2C1=O)c1ccc(C(=O)O)cc1,.,.,36,.
O=C(c1ccco1)N(CCO)Cc1cc2cc3c(cc2[nH]c1=O)OCO3,.,.,.,.
COC(=O)c1ccc(/C=C(\C#N)c2nc3ccccc3s2)cc1,.,?,.,+
CSc1nc2ccc(NC(=O)NC(=O)c3c(F)cccc3F)cc2s1,.,.,.,.
COCOCCn1cc(CN2CCS(=O)(=O)N(Cc3ccc(-c4ccc(Cl)c(Cl)c4)cc3)C(C(C)C)C2=O)nn1 (configuration not stated),.,/,/,/
NC(=O)c1c(NC(=O)c2ccncc2)sc2c1CCCC2,.,.,.,.
CC1CCc2c(sc3ncnc(N4CCOCC4)c23)C1 (configuration not stated),.,.,.,.
CC1CCc2c(sc3ncnc(NCCN4CCOCC4)c23)C1 (configuration not stated),.,.,51,.
CCOC1(OCC)OC(c2ccccc2)=C(C#N)C(C=Cc2ccccc2)C1(OCC)OCC (configuration not stated),.,/,/,/
COc1ccc(NC(=O)C2CCC(C)(C(=O)O)C2(C)C)cc1 (configuration not stated),.,.,.,.
COc1ccc(/C=N/Nc2nc(-c3cccc(S(=O)(=O)N4CCCC4)c3)cs2)cc1OC,.,.,.,.
Cc1ccc(S(=O)(=O)N2CCN(C(=O)C3Cc4ccccc4CN3C(=O)c3ccco3)CC2)cc1 (configuration not stated),.,.,.,.
Cc1cc(C(=O)NC2Cc3ccccc3C2)c(C)o1,.,96,.,+
NC(=O)N/N=C/c1sc(=O)n(-c2ccccc2)c1Cl,.,.,.,.
CC(C)COc1ccc(-c2nn(-c3ccccc3)cc2/C=C2/SC(=S)N(CC(=O)O)C2=O)cc1,.,93,/,.
O=c1cc(-c2ccc([N+](=O)[O-])cc2)nc2cc(-c3ccc(F)cc3)[nH]n12,.,.,.,+
SMILES,PABP1 MLLE inh,eIF4H FP inh,eIF4E 4G PPI,PABP FP inh
O=C(Nc1ccc(-n2cnnn2)cc1)C(c1ccccc1)c1ccccc1,.,.,.,+
COc1ccccc1C1Nc2cccc3cccc(c23)N1,.,?,.,?
CC(C)[C@@H](C(=O)N[C@@H](CCc1ccc(O)cc1)C(=O)O)N(C)C(=O)[C@H](CO)NC(=O)[C@@H](O)[C@H](N)CCCCCCCCl,.,/,/,/
CN(C)C(CNC(=O)c1sc2ccccc2c1Cl)c1ccco1 (configuration not stated),.,/,/,/
CCOc1ccc(C(=O)NCC(c2cccs2)N(C)C)cc1OCC (configuration not stated),.,86.6,.,.
CCC(C)(C)n1nnnc1C(C(C)C)N(Cc1cccnc1)Cc1ccco1 (configuration not stated),.,.,.,.
CC1C2C(c3ccccc3)N(C)C(=O)N(C)C2N(C)C(=O)N1C (configuration not stated),.,57,.,+
CCN(CC)C(=O)c1csc([C@@H]2O[C@H](CO)[C@H](O)[C@H](O)[C@H]2O)n1,.,/,/,/

# Assay outcomes from PubChem.
